Assay results as given in PubChem BioAssay.
Inconclusive results are not listed. Active and inactive are the calls of the source.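 How the source made its calls, unless noted: active means normalized viability below 100% at a tested concentration; inactive means the rest.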

Assays:
[1] = viability loss in pontine glioma line – cell-based, SU-DIPG-XVII, MIPE5.0, CellTiter-Glo, qHTS, dose response (AID 1347060; cut-off not given, nearly all actives have AC50 up to about 26 µM;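 on AC50: cells exposed to compound for 48 hours before viability readout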); conditions: CellTiter-Glo ATP luminescence
[2] = viability loss in pontine glioma line – cell-based, JHH-DIPG-1, MIPE4.0, CellTiter-Glo, qHTS, dose response (AID 1347062; cut-off not given, nearly all actives have AC50 up to about 27 µM;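 further: cells exposed to compound for two days before readout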); conditions: JHH-DIPG-1 viability, CellTiter-Glo ATP luminescence
[3] = viability loss in pontine glioma line – cell-based, SU-DIPG-IV, MIPE4.0, CellTiter-Glo, qHTS, dose response (AID 1347063; cut-off not given, nearly all actives have AC50 up to about 30 µM;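 further: compound exposure lasted 48 hours before the viability readout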); conditions: CellTiter-Glo ATP luminescence
[4] = viability loss in pontine glioma line – cell-based, SU-DIPG-XIII, MIPE5.0, CellTiter-Glo, qHTS, dose response (AID 1347064; cut-off not given, nearly all actives have AC50 up to about 23 µM;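 on AC50: cells exposed to compound for 48 hours before the viability read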); conditions: CellTiter-Glo ATP luminescence
[5] = viability loss in pontine glioma line – cell-based, SU-DIPG-XXV, MIPE5.0, CellTiter-Glo, qHTS, dose response (AID 1347065; cut-off not given, nearly all actives have AC50 up to about 26 µM;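 further: cells exposed to compound for 48 hours before ATP readout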); conditions: CellTiter-Glo ATP luminescence
[6] = growth inhibition of DIPG cells – cell-based, MIPE4.0 library, CellTiter-Glo luminescence, qHTS (AID 1347066; cut-off not given, nearly all actives have AC50 up to about 30 µM;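 further: cells exposed to compound for 48 hours before readout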); conditions: SU-DIPG-VI viability, CellTiter-Glo ATP luminescence
[7] = JHH-DIPG-1 glioma cell viability, MIPE5.0 library, CellTiter-Glo luminescence, qHTS (AID 1347067; cut-off not given, nearly all actives have AC50 up to about 26 µM;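 further: cells exposed to compound for 48 hours before readout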); conditions: JHH-DIPG-1 glioma viability, CellTiter-Glo ATP luminescence
[8] = growth inhibition of DIPG cells – cell-based, MIPE5.0 library, qHTS (AID 1347068; cut-off not given, nearly all actives have IC50 up to about 30 µM;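 on IC50: cells exposed to compound for 48 hours before viability readout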); conditions: SU-DIPG-XXV viability
[9] = compounds altering HSF1 focus formation in cells – imaging, Selleck Cancer Library (AID 1347162; in the data active means plate-normalised HSF1 focus index below about 0.46); conditions: human cells, HSF1 nuclear foci imaging, at 10 µM; SSMD: measured here: HSF1 foci SSMD mean; cell count: measured here: cell number; plate-normalised HSF1 focus index: stronger effect = lower value
[10] = drug combination growth inhibition, ovarian cancer – cell-based, oncology-focused library, rucaparib conditional, profiling panel (AID 1508598); conditions: patient-derived ovarian cancer cells, CellTiter-Glo viability, 144 h, stronger effect = lower value
[11] = viability loss with induced miR-34 in A549 – imaging, A549 dox-inducible miR-34, nuclei and caspase counts, primary screen (AID 1347080;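 active means compounds whose cell count with miR-34 switched on is under 0.7 times the count with it off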); conditions: A549 miR-34 inducible, Hoechst nuclei count, 48 h
[12] = MELAS cybrid and Rieske KO viability enhancers – cell-based, MELAS cybrids, Rieske KO mouse fibroblasts, CellTiter-Glo, primary screen (AID 1508586;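 active means mean z-score across replicates of 1.96 or higher in either the MELAS or the Rieske mutant cell line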;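 further: z relative to plate mean and SD of compound and empty wells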); conditions: low glucose

Structure (SMILES): C[C@@H](Oc1cc(-c2cnn(C3CCNCC3)c2)cnc1N)c1c(Cl)ccc(F)c1Cl
- AC50 [1]: 4.68 µM (active)
- AC50 [2]: 16.6 µM (active)
- AC50 [3]: 14.8 µM (active)
- AC50 [4]: 2.63 µM (active)
- AC50 [5]: 1.66 µM (active)
- AC50 [6]: 20.9 µM (active)
- AC50 [7]: 8.33 µM (active)
- IC50 [8]: 4.68 µM (active)
- SSMD [9]: -10.4
- cell count [9]: 5640
- plate-normalised HSF1 focus index [9]: 0.639 (inactive)
- viability ([10]; at 0.000305 µM, OCI-C5x cells, with rucaparib 10 µM, 100% = cells with rucaparib alone): 129% (inactive)
- viability ([10]; at 0.000305 µM, OCI-C5x cells, without rucaparib): 131% (inactive)
- viability ([10]; at 0.000305 µM, OCI-P5x cells, with rucaparib 20 µM, 100% = cells with rucaparib alone): 112% (inactive)
- viability ([10]; at 0.000305 µM, OCI-P5x cells, without rucaparib): 105% (inactive)
- viability ([10]; at 0.00122 µM, OCI-C5x cells, with rucaparib 10 µM, 100% = cells with rucaparib alone): 124% (inactive)
- viability ([10]; at 0.00122 µM, OCI-C5x cells, without rucaparib): 125% (inactive)
- viability ([10]; at 0.00122 µM, OCI-P5x cells, with rucaparib 20 µM, 100% = cells with rucaparib alone): 103% (inactive)
- viability ([10]; at 0.00122 µM, OCI-P5x cells, without rucaparib): 107% (inactive)
- viability ([10]; at 0.00488 µM, OCI-C5x cells, with rucaparib 10 µM, 100% = cells with rucaparib alone): 136% (inactive)
- viability ([10]; at 0.00488 µM, OCI-C5x cells, without rucaparib): 133% (inactive)
- viability ([10]; at 0.00488 µM, OCI-P5x cells, with rucaparib 20 µM, 100% = cells with rucaparib alone): 106% (inactive)
- viability ([10]; at 0.00488 µM, OCI-P5x cells, without rucaparib): 104% (inactive)
- viability ([10]; at 0.0195 µM, OCI-C5x cells, with rucaparib 10 µM, 100% = cells with rucaparib alone): 123% (inactive)
- viability ([10]; at 0.0195 µM, OCI-C5x cells, without rucaparib): 121% (inactive)
- viability ([10]; at 0.0195 µM, OCI-P5x cells, with rucaparib 20 µM, 100% = cells with rucaparib alone): 98.3% (active)
- viability ([10]; at 0.0195 µM, OCI-P5x cells, without rucaparib): 96.4% (active)
- viability ([10]; at 0.0781 µM, OCI-C5x cells, with rucaparib 10 µM, 100% = cells with rucaparib alone): 125% (inactive)
- viability ([10]; at 0.0781 µM, OCI-C5x cells, without rucaparib): 121% (inactive)
- viability ([10]; at 0.0781 µM, OCI-P5x cells, with rucaparib 20 µM, 100% = cells with rucaparib alone): 103% (inactive)
- viability ([10]; at 0.0781 µM, OCI-P5x cells, without rucaparib): 98.8% (active)
- viability ([10]; at 0.313 µM, OCI-C5x cells, with rucaparib 10 µM, 100% = cells with rucaparib alone): 118% (inactive)
- viability ([10]; at 0.313 µM, OCI-C5x cells, without rucaparib): 124% (inactive)
- viability ([10]; at 0.313 µM, OCI-P5x cells, with rucaparib 20 µM, 100% = cells with rucaparib alone): 101% (inactive)
- viability ([10]; at 0.313 µM, OCI-P5x cells, without rucaparib): 94.2% (active)
- viability ([10]; at 1.25 µM, OCI-C5x cells, with rucaparib 10 µM, 100% = cells with rucaparib alone): 117% (inactive)
- viability ([10]; at 1.25 µM, OCI-C5x cells, without rucaparib): 116% (inactive)
- viability ([10]; at 1.25 µM, OCI-P5x cells, with rucaparib 20 µM, 100% = cells with rucaparib alone): 72.6% (active)
- viability ([10]; at 1.25 µM, OCI-P5x cells, without rucaparib): 79.6% (active)
- viability ([10]; at 5 µM, OCI-C5x cells, with rucaparib 10 µM, 100% = cells with rucaparib alone): 10.7% (active)
- viability ([10]; at 5 µM, OCI-C5x cells, without rucaparib): 91.2% (active)
- viability ([10]; at 5 µM, OCI-P5x cells, with rucaparib 20 µM, 100% = cells with rucaparib alone): 6.65% (active)
- viability ([10]; at 5 µM, OCI-P5x cells, without rucaparib): 13.1% (active)

Structure (SMILES): Nc1nc(N)c2nc(-c3cccc(O)c3)c(-c3cccc(O)c3)nc2n1
- outcome [1]: inactive
- AC50 [2]: 14.8 µM (active)
- AC50 [3]: 6.62 µM (active)
- outcome [4]: inactive
- outcome [5]: inactive
- outcome [7]: inactive
- outcome [8]: inactive
- fold change ([11]; stronger effect = lower value, cell number ratio, induced over uninduced): 0.972 (inactive)
- fold change ([11]; measured here: relative caspase fold change +Dox/-Dox): 0.762
- cell count ([11]; measured here: total cells with miR-34 induction, stronger effect = lower value): 7630
- cell count ([11]; measured here: total cells without miR-34 induction): 7850
- z-score ([12]; MELAS cybrid survival, CellTiter-Glo 48 h, stronger effect = higher value): -0.482 (inactive)
- z-score ([12]; Rieske KO mouse fibroblast survival, CellTiter-Glo 72 h): 0.936
